Screening results as filed in PubChem.
PLC-gamma1 inh – PLC-gamma1 enzyme inhibitors, primary screen, biochemical, fluorescence, purified enzyme | 1-phosphatidylinositol 4,5-bisphosphate phosphodiesterase gamma-1 (Homo sapiens), P19174 | fluorogenic substrate | inhibition, % at 12.2 µM | hit rate 0.84% among 370,000
MBD2 inh – inhibitors of MBD2 binding to methylated DNA, primary screen, biochemical, TR-FRET, DNA-binding domain, human | hit rate 0.31% among 370,000 | inhibition, % at 4.4 µM | MBD2 binding to methylated oligonucleotide; in the data active means inhibition above about 13%
UHRF1 MBD2 ctr – UHRF1 methylated DNA binding inhibitors, primary screen, counter-screen for MBD2 inhibitor project, biochemical, TR-FRET, human UHRF1, single concentration. E3 ubiquitin-protein ligase UHRF1 (Homo sapiens), Q96T88. inhibition, % at 4.4 µM. hit rate 0.75% among 370,000. UHRF1 binding to methylated oligo. AID 687016, 2013; in the data active means inhibition above about 21%;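 further: UHRF1 SRA domain binding a hemimethylated CpG hairpin DNA probe; 0% = median of test compound wells and 100% = reference inhibitor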
LEDGF integ inh – blockers of LEDGF/p75-dependent integrase strand transfer – biochemical, TR-FRET, high throughput, primary screen; HIV-1 integrase (with human LEDGF/p75); TR-FRET IN-LEDGF/p75 DNA integration, Eu/Cy5; inhibition, % at 3.7 µM; hit rate 0.64% among 370,000;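 active means inhibition above the screen-wide mean plus 3 SD, cut at about 13% in these data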;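 further: signal is the Cy5 over europium emission ratio at 671 and 618 nm; 0% = plate median of compound wells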
PLCb3 inh – human PLC-beta3 inhibitors, primary screen, biochemical, fluorescence; 1-phosphatidylinositol 4,5-bisphosphate phosphodiesterase beta-3 (Homo sapiens), Q01970; Purified PLC-beta3, fluorogenic substrate; inhibition, % at 12.2 µM; hit rate 0.18% among 370,000; in the data active means inhibition above about 11%;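 further: 0% = median of compound wells on plate and 100% = full blocker control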
Target sequence (Q01970 whole entry, looked up): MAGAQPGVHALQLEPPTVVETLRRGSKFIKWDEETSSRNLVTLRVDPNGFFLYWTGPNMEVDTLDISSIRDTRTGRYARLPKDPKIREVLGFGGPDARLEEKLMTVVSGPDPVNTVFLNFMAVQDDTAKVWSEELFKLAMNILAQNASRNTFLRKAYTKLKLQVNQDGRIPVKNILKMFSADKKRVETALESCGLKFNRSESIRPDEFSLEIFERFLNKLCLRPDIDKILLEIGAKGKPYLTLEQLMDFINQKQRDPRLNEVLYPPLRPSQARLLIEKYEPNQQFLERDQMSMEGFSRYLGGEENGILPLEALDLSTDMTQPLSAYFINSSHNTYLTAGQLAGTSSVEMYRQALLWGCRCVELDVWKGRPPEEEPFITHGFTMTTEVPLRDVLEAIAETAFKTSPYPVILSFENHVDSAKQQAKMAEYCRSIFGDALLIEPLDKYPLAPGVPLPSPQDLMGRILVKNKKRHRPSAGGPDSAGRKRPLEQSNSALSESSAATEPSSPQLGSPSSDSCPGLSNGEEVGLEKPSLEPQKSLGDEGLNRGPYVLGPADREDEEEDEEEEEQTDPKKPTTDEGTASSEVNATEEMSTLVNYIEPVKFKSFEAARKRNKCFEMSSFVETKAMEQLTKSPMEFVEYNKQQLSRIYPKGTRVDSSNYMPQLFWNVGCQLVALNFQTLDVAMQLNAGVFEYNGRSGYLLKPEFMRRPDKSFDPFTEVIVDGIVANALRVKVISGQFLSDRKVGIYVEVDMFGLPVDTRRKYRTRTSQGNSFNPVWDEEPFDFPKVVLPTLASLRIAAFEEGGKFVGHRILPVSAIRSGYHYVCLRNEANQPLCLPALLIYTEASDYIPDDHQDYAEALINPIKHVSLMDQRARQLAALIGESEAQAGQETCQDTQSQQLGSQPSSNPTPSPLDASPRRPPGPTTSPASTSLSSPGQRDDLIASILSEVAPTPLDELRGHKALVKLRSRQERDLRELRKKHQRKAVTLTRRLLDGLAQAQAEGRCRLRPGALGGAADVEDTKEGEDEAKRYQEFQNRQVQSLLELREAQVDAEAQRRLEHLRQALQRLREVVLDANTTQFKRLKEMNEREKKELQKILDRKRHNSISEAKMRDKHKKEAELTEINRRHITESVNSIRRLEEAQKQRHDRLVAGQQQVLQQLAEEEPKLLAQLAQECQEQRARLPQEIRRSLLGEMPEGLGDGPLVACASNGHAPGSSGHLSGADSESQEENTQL
PLCgamma1 ctr – PLC-gamma1 enzyme inhibitors, counter-screen for PLC-beta3 inhibitor project, biochemical, fluorescence; shares compounds with PLC-gamma1 inh; inhibition, % at 12.3 µM; hit rate 3.1% among 3,300; purified PLC-gamma1, fluorogenic substrate; AID 743258, 2014
PLCbeta3 conf – PLC-beta3 inhibitor confirmation, biochemical, fluorescence, purified enzyme. shares compounds with PLC-gamma1 inh. fluorogenic substrate fluorescence. inhibition, % at 12.3 µM. hit rate 1% among 3,300. AID 743261, 2014; in the data active means inhibition above about 11%
Active calls of the source: *. Sampled rows, rich in hits. Any-hit rate of the full collection: about 2.4%. Unless noted, no stated cut-off is given here; in the data, active means inhibition above about 9.5%; inactive means the rest.

How did Cc1ccc(C2=C(O)C(=O)C(c3ccc(C)cc3)=C(O)C2=O)cc1 do in these assays?
PLC-gamma1 inh: -7; MBD2 inh: -5; UHRF1 MBD2 ctr: -2; LEDGF integ inh: 1; PLCb3 inh: -4

Results for COc1ccc(-c2nnc(SCC(=O)N/N=C\C=C/c3ccco3)n2-c2ccc(C)cc2)cc1 ?
PLC-gamma1 inh: -3; MBD2 inh: -2; UHRF1 MBD2 ctr: -4; LEDGF integ inh: 2; PLCb3 inh: -10

How did CC1=NN(c2ccc(S(=O)(=O)O)cc2C)C(=O)C1 do in these assays?
PLC-gamma1 inh: 0; MBD2 inh: -6; UHRF1 MBD2 ctr: -5; LEDGF integ inh: 1; PLCb3 inh: -3

What do the screens show for `CCOC(=O)c1csc(NC(=O)C2CCCN(S(=O)(=O)c3ccccc3[N+](=O)[O-])C2)n1` (stereo not drawn)?
PLC-gamma1 inh: 1; MBD2 inh: 1; UHRF1 MBD2 ctr: 2; LEDGF integ inh: 2; PLCb3 inh: 1

Results for CC(C)(C)C(=O)OC12CCCN(C1)/C(=C/c1cccc(Cl)c1)C2 (stereo not drawn) ?
PLC-gamma1 inh: 2; MBD2 inh: -3; UHRF1 MBD2 ctr: -1; LEDGF integ inh: 4; PLCb3 inh: 5

Results for CCN(CC)C(=O)C1=C(C)N(CCCN2CCCC2=O)C(=O)C(CC(=O)NCCCCc2ccccc2)C1 (stereo not drawn) ?
PLC-gamma1 inh: 9.8*; MBD2 inh: 4; UHRF1 MBD2 ctr: 2; LEDGF integ inh: 6; PLCb3 inh: 9; PLCgamma1 ctr: -9; PLCbeta3 conf: -4

What do the screens show for `CC(C)CN1C(=O)[C@@]2(CC(=O)N(C)C2c2ccccc2)c2cc(-n3cc(CCCC#N)nn3)ccc21` (stereo partly drawn)?
PLC-gamma1 inh: 2; MBD2 inh: -5; UHRF1 MBD2 ctr: 1; LEDGF integ inh: 0; PLCb3 inh: 1

Results for COC(=O)[C@]12C[C@H](CC(=O)NCc3cccc4ccccc34)C(=O)N(Cc3ccccc3)C1=C[C@H](COCc1ccccc1)O[C@@H]2C ?
PLC-gamma1 inh: 1; MBD2 inh: 0; UHRF1 MBD2 ctr: -2; LEDGF integ inh: 2; PLCb3 inh: 0

How did CCOc1ccc(-c2cc(C(=O)NC3CCCCC3)[nH]n2)c(C)c1 do in these assays?
PLC-gamma1 inh: 0; MBD2 inh: -3; UHRF1 MBD2 ctr: -1; LEDGF integ inh: 0; PLCb3 inh: 12*; PLCgamma1 ctr: -19; PLCbeta3 conf: -1

Results for COc1ccc(/C=C2\CC3(OC(=O)C4CCCC4)CCCN2C3)cc1 (stereo not drawn) ?
PLC-gamma1 inh: 0; MBD2 inh: 1; UHRF1 MBD2 ctr: 2; LEDGF integ inh: 3; PLCb3 inh: -4

Results for Cc1nc(SCC(=O)Nc2cccc(S(=O)(=O)N3CCOCC3)c2)nc(C)c1C ?
PLC-gamma1 inh: 14*; MBD2 inh: -5; UHRF1 MBD2 ctr: 5; LEDGF integ inh: 4; PLCb3 inh: 4; PLCgamma1 ctr: -6; PLCbeta3 conf: -3

What do the screens show for `COc1cc(-n2c(C)nc3cc(C(=O)N4CCN(C(C)=O)CC4)ccc32)cc(OC)c1OC`?
PLC-gamma1 inh: -1; MBD2 inh: 4; UHRF1 MBD2 ctr: 1; LEDGF integ inh: 0; PLCb3 inh: 1

What do the screens show for `Cc1ccc(-c2cc(C(=O)NN3CCOCC3)c3cc(Br)ccc3n2)o1`?
PLC-gamma1 inh: inactive; MBD2 inh: -2; UHRF1 MBD2 ctr: -4; LEDGF integ inh: 0; PLCb3 inh: inactive

Results for CCc1ccc(C2(C)SC(NC(C)=O)=NN2C(C)=O)cc1 (stereo not drawn) ?
PLC-gamma1 inh: 13*; MBD2 inh: 0; UHRF1 MBD2 ctr: 4; LEDGF integ inh: 1; PLCb3 inh: 7; PLCgamma1 ctr: -1; PLCbeta3 conf: 1

How did O=C(CSc1nnc(CCCN2C(=O)c3cccc4cccc(c34)C2=O)n1-c1ccccc1)NCCCN1CCOCC1 do in these assays?
PLC-gamma1 inh: 11*; MBD2 inh: -2; UHRF1 MBD2 ctr: 1; LEDGF integ inh: -2; PLCb3 inh: 3; PLCgamma1 ctr: -8; PLCbeta3 conf: -2

Results for O=C(NCc1ccco1)c1cccc(F)c1 ?
PLC-gamma1 inh: 10*; MBD2 inh: 9; UHRF1 MBD2 ctr: 5; LEDGF integ inh: 3; PLCb3 inh: -6; PLCgamma1 ctr: -6; PLCbeta3 conf: -2

How did CNC(=O)NC1CCCc2ccccc21 (stereo not drawn) do in these assays?
PLC-gamma1 inh: 11*; MBD2 inh: -10; UHRF1 MBD2 ctr: 4; LEDGF integ inh: 3; PLCb3 inh: 1; PLCgamma1 ctr: 3; PLCbeta3 conf: 4

What do the screens show for `COc1ccc2sc(N(CCCN(C)C)C(=O)c3ccc(S(=O)(=O)N4CCCC4)cc3)nc2c1`?
PLC-gamma1 inh: 12*; MBD2 inh: -4; UHRF1 MBD2 ctr: 1; LEDGF integ inh: 1; PLCb3 inh: 7; PLCgamma1 ctr: -4; PLCbeta3 conf: -2

How did O=C(Nc1ccccc1N1CCCCC1)c1ccc(-c2cccc(Cl)c2)o1 do in these assays?
PLC-gamma1 inh: 13*; MBD2 inh: -5; UHRF1 MBD2 ctr: -1; LEDGF integ inh: 4; PLCb3 inh: 2; PLCgamma1 ctr: -117; PLCbeta3 conf: -114

How did O=C(CSc1nnc(-c2cccnc2)n1-c1ccc(Cl)cc1)c1ccc(F)cc1 do in these assays?
PLC-gamma1 inh: 2; MBD2 inh: 0; UHRF1 MBD2 ctr: -3; LEDGF integ inh: -3; PLCb3 inh: -1

Results for Cc1ccc(NC(=O)CCC(=O)OCC(=O)c2ccc(Oc3ccc([N+](=O)[O-])cc3)cc2)cc1C ?
PLC-gamma1 inh: 11*; MBD2 inh: -1; UHRF1 MBD2 ctr: 4; LEDGF integ inh: 0; PLCb3 inh: 5; PLCgamma1 ctr: 7; PLCbeta3 conf: 6

What do the screens show for `CN(CCc1ccccc1)C(=O)c1cccc(NC(=O)Cc2cccc(NC(=O)C3CCN(C(=O)C4CCCC4)CC3)c2)c1`?
PLC-gamma1 inh: -2; MBD2 inh: 4; UHRF1 MBD2 ctr: -3; LEDGF integ inh: 1; PLCb3 inh: 0

What do the screens show for `CCOC(=O)[C@@]12CCCC=C1N(CCc1ccc(Cl)cc1)C(=O)[C@H]2CC(=O)NCc1ccccc1`?
PLC-gamma1 inh: 3; MBD2 inh: 3; UHRF1 MBD2 ctr: -3; LEDGF integ inh: 0; PLCb3 inh: 2
